Experimental data as given in PubChem BioAssay.
Entries with a potency or affinity are not part of this list. Results filed as inconclusive are left out. The source made the active and inactive calls.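 How the source made its calls: active means falling signal with fitted half-maximal potency no higher than twice the top valid tested dose; inconclusive means poor fit quality, or flat fit spanning -70% to -30%; inactive means potency over limit, rising signal, or flat fit inside 30%.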

test: fungal growth arrest, C. neoformans – Alamar Blue, cherry-picks, dose response (AID 686998); conditions: Cryptococcus neoformans growth, 24 h; series mostly up to 35 µM; activity change, negative = inhibition: at the top concentration

Activity change, negative = inhibition, inactive:
O=C(Nc1ccc(F)cc1)N1C[C@@H]2[C@H](c3ccccc31)[C@H](CO)N2Cc1cocn1 -32.6%
C[C@@H]1CN([C@H](C)CO)C(=O)c2cc(NS(=O)(=O)c3ccc(Cl)cc3)ccc2O[C@H]1CN(C)S(=O)(=O)c1ccc(F)cc1 20.1%
COc1ccccc1-c1cnc2c(c1)C(=O)N([C@H](C)CO)C[C@@H](C)[C@H](CN(C)Cc1cncnc1)O2 51.1%
CNC[C@H]1Oc2c(NS(=O)(=O)c3cccs3)cccc2C(=O)N([C@H](C)CO)C[C@@H]1C -0.414%
Cc1noc(C)c1S(=O)(=O)N(C)C[C@@H]1Oc2c(NC(=O)c3cnccn3)cccc2C(=O)N([C@@H](C)CO)C[C@@H]1C -22.3%
CN1C(=O)c2cc(NS(C)(=O)=O)ccc2OC[C@@H]2O[C@@H](CC(=O)O)CC[C@@H]21 -20.4% [at 30 µM]
CNC(=O)C[C@H]1CC[C@H]2[C@H](COc3ccc(NC(=O)c4cc(C)on4)cc3C(=O)N2C)O1 -23.3%
C[C@@H]1CCCCO[C@@H](CN(C)S(=O)(=O)c2ccc(F)cc2)[C@@H](C)CN([C@@H](C)CO)C(=O)c2cc(NS(=O)(=O)c3ccc(F)cc3)ccc2O1 -7.73%
COc1cccc(C2CC(c3cccs3)=NN2C(=O)c2ccco2)c1O (stereo not given) -3.82%
COCCNC(=O)C[C@@H]1CC[C@@H]2[C@H](COC[C@@H](O)CN2S(=O)(=O)c2ccccc2C)O1 11.1%
O=C(C[C@H]1C[C@@H]2c3cc(NC(=O)CC4CC4)ccc3O[C@@H]2[C@@H](CO)O1)NCc1cccc(F)c1 29.3%
O=C(C[C@@H]1C[C@@H]2c3cc(NC(=O)Nc4ccc(F)cc4)ccc3O[C@@H]2[C@@H](CO)O1)NCC1CC1 63.9% [at 30 µM]
CO[C@@H]1CN(C)C(=O)c2ccc(NC(=O)C3CC3)cc2OC[C@H](C)N(C(=O)c2ccncc2)C[C@H]1C -25.4%
CCCC#Cc1cnc2c(c1)C(=O)N([C@@H](C)CO)C[C@H](C)[C@H](CN(C)C(=O)Nc1cccc(F)c1)O2 33.9%
Cc1cccc(C)c1NC(=O)CNC(=O)C1CCCC1 -36.3%
COc1ccc(NC(=O)N(C)C[C@H]2OCCCC[C@@H](C)Oc3ccc(NC(=O)c4ccccc4)cc3C(=O)N([C@@H](C)CO)C[C@H]2C)cc1 -27.1%
CC1(C(=O)Nc2ccc3ccccc3c2)CCC(=O)N1C1CC1 (stereo not given) -41.9%
CO[C@H]1CN(C)C(=O)c2cc(NC(=O)C3CCOCC3)ccc2OC[C@@H](C)NC[C@H]1C 28.1% [at 30 µM]
CN1[C@H](C(=O)N2CCc3ccccc3C2)[C@@H](CO)[C@@H]2Cn3c(ccc(-c4cccnc4)c3=O)[C@@H]21 17.3%
C/C=C/c1ccc([C@@H]2[C@@H](CNC(=O)C3CC3)N(C(=O)CC)[C@H]2CO)cc1 0.874%
C[C@@H]1CN([C@@H](C)CO)C(=O)CCCn2nncc2CO[C@H]1CN(C)Cc1cccc(C(F)(F)F)c1 5.64%
O=C(C[C@@H]1CC[C@@H]2[C@H](COC[C@H](O)CN2Cc2cccc(C(F)(F)F)c2)O1)NCc1ccccc1 -13.7%
CCC(=O)N[C@H]1C=C[C@@H](CC(=O)OC)O[C@@H]1CO -32.8%
C[C@H]1CN([C@@H](C)CO)C(=O)c2cccc(NS(C)(=O)=O)c2O[C@H]1CN(C)C(=O)Nc1ccc2c(c1)OCO2 11.4%
C[C@H]1CN([C@@H](C)CO)C(=O)Cc2cc(NC(=O)Nc3cccc4ccccc34)ccc2O[C@H]1CN(C)S(=O)(=O)c1cccs1 -30.5%
C[C@@H]1CN([C@H](C)CO)C(=O)CCCn2cc(nn2)CO[C@@H]1CN(C)C(=O)CCCN(C)C -33.1%
C[C@H]1CN([C@@H](C)CO)C(=O)Cc2cc(NS(=O)(=O)c3ccc(F)cc3)ccc2O[C@H]1CN(C)S(=O)(=O)c1ccc(F)cc1 43.2%
CCC(=O)N1[C@@H]2Cn3c(cccc3=O)[C@H]1[C@@H](C(=O)NCc1ccccc1)[C@@H]2CO -10.2%
CCNC(=O)C[C@@H]1CC[C@H]2[C@@H](COC[C@@H](O)CN2S(=O)(=O)c2ccccc2F)O1 8%
CNC[C@H]1OCCCC[C@H](C)Oc2ccc(NC(=O)CCCN(C)C)cc2C(=O)N([C@H](C)CO)C[C@@H]1C -21.6%
COc1cccc(S(=O)(=O)N(C)C[C@@H]2Oc3ncc(-c4cccc(F)c4)cc3C(=O)N([C@H](C)CO)C[C@@H]2C)c1 5.28%
C[C@H](CO)N1C[C@H](C)[C@H](CN(C)Cc2cccnc2)Oc2ncc(C#CC3(O)CCCC3)cc2C1=O -14.1%
COC(=O)N(C)C[C@H]1OCc2cn(nn2)CCCC(=O)N([C@H](C)CO)C[C@@H]1C -35.3%
C[C@@H]1CN([C@H](C)CO)C(=O)c2cc(NS(=O)(=O)c3ccccc3)ccc2O[C@H]1CN(C)C(=O)NC1CCCCC1 -5.63% [at 30 µM]
COc1ccc(CNC(=O)COc2ccc(OC)cc2)cc1 -0.876%
CC(=O)NNC(=O)CSc1nnc(-c2ccccc2)c(-c2ccccc2)n1 -26.9%
CCCN(C)C[C@H]1OCCCC[C@@H](C)Oc2ccc(NC(=O)NC(C)C)cc2C(=O)N([C@@H](C)CO)C[C@H]1C -18%
CCOC(=O)CNC(=O)CSc1ncnc2c1cnn2-c1ccc(OC)cc1 -47.9%
C[C@H]1CN([C@@H](C)CO)C(=O)CCCn2nncc2CO[C@@H]1CN(C)Cc1cccc(C(F)(F)F)c1 -36.5%
CCC(=O)N1C[C@H](O)COC[C@@H]2O[C@@H](CC(=O)NCc3ccccc3Cl)CC[C@H]21 -29.3%
